Screening data as filed in PubChem BioAssay.
Hits are enriched below; roughly 9% of the tested compounds scored in any of these assays.
Lamin A splicing = modulators of lamin A splicing; HeLa LMNA splicing GFP/RFP minigene ratio, 48 h; Potency, µM (doses to about 46.1 µM), for the others: top-dose ratio change, negative = inhibition, hits mostly inhibitors; 0.01% of 200,000 active; active = well fitted inhibition curve with a large enough effect in the signal ratio, with a control signal flat, not every such curve was filed as active; inconclusive = small, poorly fitted or top-dose-only effect, or effect the other way, or a change in a side signal; the % refers to the signal ratio; note: % is set by controls: 0 for no effect and ±100 for the full control effect
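Read-out is the ratio of GFP to DsRed2 object intensity, acquired by 488 nm laser-scanning cytometry on HeLa lamin A-EGFP minigene reporter cells. Compound incubation 48 hrs at 37 °C in Opti-MEM with 2% FBS; DMSO 0.5% final.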
HttQ103 aggreg = mutant huntingtin aggregation inhibition; PC12 HttQ103-GFP aggregates, Acumen cytometry, 40 h; Potency, µM (doses to about 46.1 µM), for inactives: at the top dose activity change, negative = inhibition, most hits filed as inhibitors; 1.1% of 220,000 active; note: % is set by controls: 0 for no effect and ±100 for the full control effect; nearly all actives have a fitted effect of over 60% in size
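Inducible Q103 Huntingtin exon 1–GFP PC12 line, 1500 cells/well in phenol red free DMEM with 5% equine and 5% calf serum. Tebufenozide 100 nM induced expression; compounds titrated; aggregates quantified by cytometry.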
HTT ATP protect = cytoprotection in Huntington HTT-Q103 PC12 cell model; PC12 HTT-Q103 induced, cytoprotection, ATP luminescence, 40 h; Potency, µM (series often up to 56.4 µM), for the others: cytoprotection (ATP increase), most hits filed as activators; 0.14% of 230,000 active; AID 1471; note: % of control where 0% means no effect; nearly all actives have a fitted effect of over 45% in size
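Cells were plated at 1500 per well in phenol red-free DMEM with 5% equine and 5% calf serum. Tebufenozide (100 nM final) and compounds were added, then ATPlite reagent, and luminescence was read.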
Luc counter = blocks Kinase-Glo luciferase, a counter-screen artifact; Q27757; Kinase-Glo luciferase, ATP luminescence, 8 min; Potency, µM (titrated, usually from 38.3 µM), inactives show top-dose activity change, negative = inhibition, hits mostly inhibitors; 0.28% of 200,000 active; AID 1379; note: % is set by controls: 0 for no effect and ±100 for the full control effect; nearly all actives have a fitted effect of over 60% in size
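Light output from Kinase-Glo luciferase with luciferin and 10 uM ATP in 50 mM imidazole pH 7.2, KCl, MgCl2, Tween 20, BSA; compound pin-delivered, 8-min ambient incubation, then luminescence read.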
ALDH1A1 block = inhibitors of human aldehyde dehydrogenase 1A1 | 7.3% of 220,000 active | P00352 | Purified ALDH1A1, NADH fluorescence, propionaldehyde substrate | Potency, µM (highest dose often 75.3 µM), inactives show at the top dose activity, negative = inhibition, actives largely listed as inhibitors; active = well fitted inhibition curve with a large enough effect, not every such curve was filed as active; inconclusive = small, poorly fitted or top-dose-only effect, or another doubt; inactive = no such curve, though single readings can be large or run the other way;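 note: plate controls were no enzyme wells and a reference inhibitor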
Target sequence (P00352 whole entry, looked up): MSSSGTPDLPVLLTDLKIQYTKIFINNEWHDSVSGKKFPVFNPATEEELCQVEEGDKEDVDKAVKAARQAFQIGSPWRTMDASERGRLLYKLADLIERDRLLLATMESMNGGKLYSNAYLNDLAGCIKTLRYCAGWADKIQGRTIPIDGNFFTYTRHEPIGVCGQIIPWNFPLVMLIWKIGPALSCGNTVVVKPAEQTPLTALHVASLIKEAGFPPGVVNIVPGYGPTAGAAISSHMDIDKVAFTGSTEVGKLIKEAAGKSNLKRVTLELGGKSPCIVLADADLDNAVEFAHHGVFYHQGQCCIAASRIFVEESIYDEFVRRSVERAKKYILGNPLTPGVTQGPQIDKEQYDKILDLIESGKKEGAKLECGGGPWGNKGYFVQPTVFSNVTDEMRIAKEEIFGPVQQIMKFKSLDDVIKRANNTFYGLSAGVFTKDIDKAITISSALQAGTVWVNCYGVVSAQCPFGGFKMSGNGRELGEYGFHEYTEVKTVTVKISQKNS
HPGD inh = blocks human HPGD enzyme activity; 4.3% of 150,000 active; P15428; purified HPGD, NADH fluorescence kinetic, PGE2 substrate; Potency, µM, without a hit: at the top dose activity change, negative = inhibition, hits mostly inhibitors; active = well fitted inhibition curve with a large enough effect, not every such curve was filed as active; inconclusive = small, poorly fitted or top-dose-only effect, or another doubt; inactive = no such curve, though single readings can be large or run the other way; note: % is set by controls: 0 for no effect and ±100 for the full control effect
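NADH formation kinetics: reaction with 30 uM PGE2 and 1 mM NAD+ (final), 20 nM enzyme, Tris-HCl pH 8 with Tween 20, after 15 min compound preincubation at room temperature. Fluorescence change, last versus first of five reads.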
Starred values were filed as active, the others as inactive; ? = inconclusive; nt = no result given; [ ] = another dose, or the depositor's remark. Unless noted, calls come from the whole dose curve; as a rule, active = well fitted curve in the direction sought with a large enough effect; inconclusive = small, poorly fitted or top-dose-only effect, or another doubt; inactive = no such curve, though single readings can be large; an effect the other way counts as inactive or inconclusive. Potency is the fitted concentration of half-maximal effect.

SMILES | Lamin A splicing | HttQ103 aggreg | HTT ATP protect | Luc counter | ALDH1A1 block | HPGD inh
Fc1ccc(-c2cn(-c3ccccc3)c3[n+]2CCS3)cc1 | nt | 14.2%[9.22 µM] | ? | nt | nt | nt
Cc1ccc(N2CC(NC(=O)CCCc3ccccc3)CC2=O)cc1 (configuration not stated) | -0.6%[46 µM] | nt | nt | nt | nt | nt
CCN(CC)CCC[C@H](C)Nc1ccnc2cc(Cl)ccc12 | -14.0% | -10.2% | 7.7%[40.3 µM] | 0.1%[17.1 µM] | 1.4%[20.9 µM] | -3.6%
CCN(CC)CC(=O)c1c[nH]c2ccccc12 | -5.0% | 5.4% | -10.2%[10 µM] | 2.5% | -0.2% | -6.3%
Cn1cccc1/C=C(/C#N)C(N)=S | ? | 3.5% | nt | 0.7% | -5.9% | -16.0%
CCCc1nnc(SCc2ccc(OCC)cc2)n1N | -8.0% | ? | -89.9%[10 µM] | 0.5% | -1.1% | 28.2µM*
COc1ccc(/C=C2\CCC/C(=C\C=N\N(C)C)C2=O)cc1 | nt | -8.8% | ? | -0.2% | 3.98µM* | nt
Oc1c(C(c2ccccc2Cl)N2CCCC2)ccc2cccnc12 (configuration not stated) | 2.1%[46 µM] | ? | -79.7%[10 µM] | 0.9% | ? | nt
COC(=O)c1cc(-c2c(C)oc3cc(OC)ccc3c2=O)c(C)o1 | -3.1% | 9.0% | 2.9% | 0.4% | 4.5% | -6.6%
CCCc1[nH]n(-c2nc3ccccc3s2)c(=O)c1C=NCC1CCCO1 (configuration not stated) | -4.0% | -11.4% | -27.4%[10 µM] | 0.8% | 25.1µM* | -19.7%
Fc1ccccc1-c1csc(=Nc2cccnc2)n1CCCn1ccnc1 | -18.3% | 35.5µM* | 3.2%[10 µM] | 4.0% | ? | -9.9%
CCOCC(=O)NCc1ccc2c(c1)OCO2 | 0.9% | -1.1% | -5.3% | -2.6% | 3.3% | 12.6µM*
Cc1cc(/C=C2/NC(=O)NC2=O)c(C)n1-c1ccc(N2CCOCC2)cc1 | -11.1%[46 µM] | -5.5% | nt | 1.2% | ? | nt
CN1CCc2nc3sc(C(=O)NCc4ccccc4)c(N)c3cc2C1 | ? | 4.6%[9.22 µM] | -63.1% | 0.6% | 25.1µM* | nt
Cc1ccc(S(=O)(=O)NCC2CCC(C(=O)NCc3cccs3)CC2)cc1 (configuration not stated) | nt | -10.3% | -11.0% | 0.0% | 0.794µM* | nt
CSc1ccc(CNc2ccccc2)cc1 | -0.1% | -2.1% | 12.6% | -1.7% | -13.8% | -16.1%
Cc1cccc(NC(=S)Nn2cnnc2)c1C | nt | nt | nt | 1.8% | 7.94µM* | nt
Cc1c(Cl)cccc1NC(=O)CCC(=O)NNC(=O)CCC(=O)O | -7.2%[46 µM] | 5.7% | 6.6%[10 µM] | 3.1% | 9.5% | nt
CCOC(=O)c1ccc(CSc2nnc(N)s2)cc1 | 8.5% | ? | -11.6%[0.074 µM] | -1.4% | 2.5% | -3.2%
O=C(Nc1ccccc1C(=O)N1CCOCC1)c1noc2c1CCCC2 | -4.0% | -6.6% | 10.3% | 0.2% | ? | -11.4%
C=C(C)C(=O)/C=C/CCC/C=C/C(=O)OCC | nt | nt | 28.3% | -1.2% | 25.1µM* | -5.8%
CC(C)N(C(=O)COC(=O)c1cc(Cl)cc(Cl)c1N)C(C)C | 12.5% | 9.1% | 8.4%[10 µM] | -3.8% | ? | ?
O=[N+]([O-])c1ccc(NCCCNS(=O)(=O)c2ccc(Cl)cc2)c(Cl)c1 | 16.4% | ? | -81.8% | 0.5% | 0.6% | -13.6%
CC(C)(C)c1ccc(S(=O)(=O)O/N=C2/CCCCC2c2ccc([N+](=O)[O-])cc2[N+](=O)[O-])cc1 (configuration not stated) | 6.6% | 19.4% | -4.8% | 4.0% | 5.62µM* | -18.0%
COc1ccc(C(c2nnnn2Cc2ccccc2)N2CCN(C(=O)c3ccco3)CC2)cc1 (configuration not stated) | 2.4% | ? | 2.9% | 8.3% | 28.2µM* | 0.9%
COc1ccc(CC(=O)Nc2cccc(C(=O)Nc3ccccc3C(=O)O)c2)cc1OC | -12.0% | -6.9% | 16.2%[10 µM] | -2.3% | ? | ?
COc1ccc(NC(=O)c2ccc3c(=O)n(-c4ccc(OC)cc4OC)c(=S)[nH]c3c2)c(OC)c1 | -9.2%[9.22 µM] | 0.7% | -30.7% | -4.4% | ? | nt
CC(=O)c1cccc(NC(=O)COC(=O)c2cccs2)c1 | ? | -9.2% | -3.0% | -5.7% | 14.1µM* | nt
O=C(O)c1ccc(Cc2ccccc2C(=O)O)cc1 | nt | nt | -28.9%[10 µM] | -2.5%[7.66 µM] | 7.1%[13.5 µM] | -6.3%
COc1ccc(-n2c(=O)cnc3cnc(OC)nc32)cc1 | -3.0% | nt | -70.4% | nt | 22.4µM* | nt
